Consider 18 compounds from PubChem BioAssay AID2567 (National Center for Advancing Translational Sciences (NCATS), 2010).

Molecules are shown by their SMILES. “And” between values parts separate entries of the source, which are not always exact repeats. Identical values can stand only once. Records with an inconclusive call do not appear. The source made the active and inactive calls. Calls come from the whole dose curve; as a rule, active = well fitted antagonist curve with a large enough effect in the main read-out, with a control signal flat; inconclusive = small, poorly fitted or top-dose-only effect; inactive = no such curve, though single readings can be large or run the other way.

Neuropeptide S receptor (Homo sapiens), sequence (Q6W5P4 whole entry, looked up): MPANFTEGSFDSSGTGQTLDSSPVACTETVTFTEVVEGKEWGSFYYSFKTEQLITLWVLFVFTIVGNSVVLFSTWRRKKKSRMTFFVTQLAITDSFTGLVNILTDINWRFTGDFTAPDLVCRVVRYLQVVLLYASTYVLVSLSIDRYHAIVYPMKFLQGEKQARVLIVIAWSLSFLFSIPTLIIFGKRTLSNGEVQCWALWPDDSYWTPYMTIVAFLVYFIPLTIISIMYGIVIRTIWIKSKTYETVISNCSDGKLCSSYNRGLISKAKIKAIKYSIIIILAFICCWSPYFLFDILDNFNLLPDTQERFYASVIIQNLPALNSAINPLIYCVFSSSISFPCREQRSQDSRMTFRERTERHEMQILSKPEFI

For this assay, the target named is Neuropeptide S receptor (Homo sapiens) (UniProt Q6W5P4). The assay is described as follows: Confirmation Concentration-Response Assay for Antagonists of the Neuropeptide S Receptor: Calcium Signal Transduction, SAR for Probe. Conditions: CHO-NPSR cells, NPS-induced calcium fluorescence, FDSS; series mostly up to 50.9 µM; activity change, negative = inhibition: at the top concentration. The source says:
NIH Chemical Genomics Center [NCGC] NIH Molecular Libraries Probe Production centers Network [MLPCN] MLPCN Grant: X01-DA026210-01 Assay Submitter (PI): Heilig, Markus Alexander NCGC Assay Overview: Neuropeptide S receptor (NPSR), previously known as GPR154, is a recently de-orphanized G protein coupled receptor. Its endogenous ligand is the 20 amino acids peptide Neuropeptide S (NPS). […] NPS and its receptor are found in various tissues. Specifically they are highly expressed in brain areas that have been implicated in modulation of arousal, stress and anxiety. Central administration of NPS in mice produces an unusual profile of activity by inducing wakefulness and arousal, while at the same time suppressing anxiety. Therefore, NPSR may represent a novel drug target for the treatment of sleep and anxiety disorders. To identify NPSR antagonists, we developed a cell-based assay with transfected NPS receptor. NPS can stimulate the production of cAMP as well as release intracellular calcium in Chinese hamster ovary cells stably expressing NPS receptor. This change in intracellular calcium can be detected using a calcium indicator dye on a calcium imaging plate reader system (FDSS).
NCGC Assay Protocol Summary: A Chinese hamster ovary (CHO) cell line stably expressing the NPS receptor (CHO-NPSR) was obtained from Dr. Heilig lab at NIAAA and maintained in F-12 Kaighn's media (Invitrogen, Carlsbad, CA, 21127) supplemented with 10 % FBS, 100 units/ml penicillin, 100 ug/ml streptomycin and 250 ug/ml geneticin at 37C, 5% CO2 in a humidified atmosphere. Before the assay, aliquots of cells were frozen and stored at -135C. The assay was performed on a FDSS-7000 kinetic plate reader in 1536-well format. For both agonist (1-220s) and antagonist (221-400s) phases, the maximums of kinetic fluorescence responses were converted separately into text files using the instrument's software data export utility. Data for agonist response were normalized to the controls for basal activity (DMSO only) and 100% activation (NPS). […] AC50 values were determined from concentration-response data modeled with the standard Hill equation. NPS 1536-well FDSS assay protocol: (1) Frozen CHO-NPSR cells were thaw, washed once with fresh media and resuspended in F-12 Kaighn's media supplemented with 10 % FBS, 100 units/ml penicillin and 100 ug/ml streptomycin. Cells were plated at 3 ul/well (1200 cells) to black, clear-bottom, tissue-culture treated 1536-well plates, and then cultured at 37C, 5 % CO2 for 16 to 30 hours. (2) Add 3 ul of calcium dye (from High Performance PBX Calcium Assay Kit, BD Biosciences). The calcium dye was prepared according to the manufactory's instruction. (3) Incubation at 37C, 5 % CO2 for 60 to 120 min. (4) Load plates to FDSS-7000. The following steps were performed on FDSS-7000. (5) Record fluorescent background (Ex 480 nm, Em 520-560 nm) for 10 s. (6) Add 23 nl/well of compound in DMSO solution. The final titration for each compound was between 0.6 nM and 46 uM. Record agonist response for 210 s. (7) Add 2 ul of stimulation reagent (1X HBSS buffer, 0.1% BSA, 60 nM NPS). Record antagonist response for 140 s. Keywords: MLSMR, MLPCN, NIH Roadmap, qHTS, NCGC, NPS, Neuropeptide S Antagonists
`C=C1C(=O)O[C@@H]2C[C@@H](C)[C@@H]3C=CC(=O)[C@@]3(C)[C@@H](OC(=O)CC(=O)O[C@H]3[C@@H]4C(=C)C(=O)O[C@@H]4C[C@@H](C)[C@@H]4C=CC(=O)[C@]43C)[C@H]12`: the Potency is 0.0891 µM (active).

As to `Cn1c(-c2ccccc2)c(P(=S)(c2ccccc2)c2ccccc2)c2ccccc21`, the “activity change, negative = inhibition” value was 7.11% (inactive).

`C=C(C=O)C[C@@H]1C[C@H](O)C2OC3C[C@]4(C)OC5/C=C\CC6OC7C(CC=CCC6OC5CCCC4OC3CC2O1)OC1CC2OC3CC(=O)OC3C[C@@H](C)C[C@@]2(C)OC1C[C@@H]7C` (stereo partly drawn): the Potency is 0.501 µM (active). Still for that read-out and setting: next, `Cc1c(P(=S)(c2ccccc2)c2ccccc2)[n+]2ccccc2n1CCCc1ccccc1`: 0.0552 µM (active). `CC(=O)Nc1cc([As](=O)(O)O)ccc1O`: the “activity change, negative = inhibition” value is 25.2% [at 19.3 µM] (inactive). On the same count and under the same terms, as for `Cn1cc(P(=S)(c2ccccc2)c2ccccc2)c2ccccc21`, the figure is -16.2% (inactive).

Consider `Cc1c(P(=S)(c2ccccc2)c2ccccc2)[n+]2ccccc2n1CCc1ccccc1`, for which the Potency was 1.38 µM (active). Regarding `Cc1c(P(=S)(c2ccccc2)c2ccccc2)c2ccccc2n1C`, the “activity change, negative = inhibition” value was -16.7% (inactive). The same measure, in the same setting: next, `S=P(c1ccccc1)(c1ccccc1)c1c(-c2ccccc2)[nH]c2ccccc12`: -14.5% (inactive). In the case of `S=P(c1ccccc1)(c1ccccc1)c1c[n+](Cc2ccccc2)c2ccccn12`, the Potency is 6.93 µM (active). In the case of `C[C@H]1CCCC(=O)CCCCCc2cc(O)cc(O)c2C(=O)O1`, the “activity change, negative = inhibition” value is 10.8% [at 19.3 µM] (inactive). Consider `Cc1nc2ccccn2c1P(=S)(c1ccccc1)c1ccccc1`, for which the Potency was 9.79 µM (active). As for `S=P(c1ccccc1)(c1ccccc1)c1cnc2ccccn12`, the Potency is 12.3 µM (active). Turning to `CNc1ccc2oc(C[C@H]3O[C@@]4(CC[C@H]3C)O[C@H]([C@H](C)C(=O)c3ccc[nH]3)[C@H](C)C[C@H]4C)nc2c1C(=O)O`, the Potency is 0.0158 µM (active).

As to `Cc1c(P(=S)(c2ccccc2)c2ccccc2)[n+]2ccccc2n1C/C=C/c1ccccc1`, the Potency was 0.0438 µM (active).

In the case of `Cc1c(P(=S)(c2ccccc2)c2ccccc2)[n+]2ccccc2n1C`, the Potency is 199 nM (active) and 251 nM (active) and 220 nM (active). On the same count and under the same terms, next, `CCOC(=O)c1c(-n2c(C)cc(C=C3C(=O)NC(=S)NC3=O)c2C)sc2c1CCCC2`: 2 µM (active); `Cc1c(P(=S)(c2ccccc2)c2ccccc2)[n+]2ccccc2n1Cc1ccccc1`: 1.74 µM (active).
